Assay [1] is described as follows: CCTE_Harrill_HTTr_Viability_MCF7: CCTE's 6-hour Cell Viability Assessment for the High-Throughput Transcriptomics (HTTr) Platform, in MCF-7 cells cultured in DMEM + 10% fetal bovine serum, Harrill Lab (AID 2284010). A digest of the protocol:
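Viability measured through PI dye exclusion by high-content imaging at 6 h post-dosing.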

The nature of assay [2]: CCTE_Harrill_HTTr_Apoptosis_MCF7: CCTE's 6-hour Apoptosis Assessment for the High-Throughput Transcriptomics (HTTr) Platform, in MCF-7 cells cultured in DMEM + 10% fetal bovine serum, Harrill Lab (AID 2284011). An outline of the steps:
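MCF-7 cells in DMEM + 10% fetal bovine serum were exposed to chemicals for 6 hours over an eight-point dilution series. Caspase-3/7 activation was imaged by high content imaging with CellEvent Caspase 3/7 Green; bidirectional fitting used DMSO as baseline.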

Assay [3] can be described thus: CCTE_Harrill_HTTr_CellCount_MCF7: CCTE's Cell Proliferation Assessment for the High-Throughput Transcriptomics (HTTr) Platform, Harrill Lab (AID 2284012; active = hit-call score of the fitted dose curve at least 0.9, where 1 is the maximum;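 also: count of Hoechst-stained nuclei per well by high-content imaging in MCF-7 cells; cells exposed to compound for six hours; intended direction is loss of nuclei count meaning fewer cells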). A digest of the protocol:
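Nuclei counting (Hoechst, high content imaging) in MCF-7 after a 6 h treatment at eight concentrations. Activity fitted bidirectionally, DMSO as negative control.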

Structures are written as SMILES. Values joined by “and” are separate entries in the source; they are usually repeats but may differ in a detail not shown here. Equal entries are not always repeated. Records with an inconclusive call do not appear. Active and inactive are the calls of the source. The calls were made as follows, unless noted: active = hit-call score of the fitted dose curve at least 0.9, where 1 is the maximum; inactive = score below 0.9.

Turning to `CCOP(=S)(OCC)OP(=S)(OCC)OCC`, the outcome in assay [1], in assay [2] and in assay [3] was inactive.
As for `Clc1cccc(Cl)c1`, the result in assay [1], in assay [2] and in assay [3] was inactive.
Consider `N#CCC#N`, for which the result in assay [1], in assay [2] and in assay [3] was inactive.
Consider `C[C@]12CC[C@@H](O)C[C@@H]1CC[C@@H]1[C@@H]2CC[C@]2(C)C(=O)CC[C@@H]12`, for which the outcome in assay [1] and in assay [2] was inactive.
As to `Nc1nc(N)nc(Cl)n1`, the result in assay [1] and in assay [2] was inactive.
Regarding `CCCCCCCCCCCCCCC(Br)C(=O)O` (stereo not drawn), the result in assay [1] and in assay [2] was inactive.
For `Oc1c(Br)cc(Br)cc1Br`, the result in assay [1] and in assay [2] was inactive.
`C[C@H]1C(=O)O[C@@H]2CCN3CC=C(COC(=O)[C@](C)(O)[C@]1(C)O)[C@H]23`: the result in assay [1], in assay [2] and in assay [3] was inactive.
For `N#CS`, the outcome in assay [1] and in assay [2] was inactive.
`CCCSP(=S)(OCC)Oc1ccc(SC)cc1` (stereo not drawn): the outcome in assay [1] and in assay [2] was inactive.
Take `C=CCc1ccccc1O`: the outcome in assay [1] and in assay [2] was inactive.
Consider `CCOC(=O)CCN(SN(C)C(=O)Oc1cccc2c1OC(C)(C)C2)C(C)C`, for which the result in assay [1], in assay [2] and in assay [3] was inactive.
In the case of `CC(C)(C)c1ccc(CCOc2ncnc3ccccc23)cc1`, the outcome in assay [1] and in assay [2] was inactive.
`O=CCCl`: the outcome in assay [1], in assay [2] and in assay [3] was inactive.
Consider `CNC(=O)CSP(=O)(OC)OC`, for which the result in assay [1] and in assay [3] was inactive.
Consider `C1CCC(C2CCCCC2)CC1`, for which the result in assay [1], in assay [2] and in assay [3] was inactive.
With `O=C(O)COc1ccc(Cl)cc1`, the outcome in assay [1], in assay [2] and in assay [3] was inactive.
Broadly, the AC50 is the concentration giving half of the maximal activity seen. For the compound `C[CH2][Hg][S]c1ccccc1C(=O)O`, the AC50 was 49.1 µM (active) in assay [1] and 50 µM (active) in assay [3]. In addition, the result in assay [2] was inactive.
`Cc1cc(SCc2sc(-c3ccc(C(F)(F)F)c(F)c3)nc2C)ccc1OCC(=O)O`: the outcome in assay [1], in assay [2] and in assay [3] was inactive.
Regarding `CC(C)N(C(=O)CCl)c1ccccc1`, the result in assay [1], in assay [2] and in assay [3] was inactive.
Regarding `O=[N+]([O-])c1ccc(Cl)c([N+](=O)[O-])c1`, the AC50 in assay [1] was 67.7 µM (active) and 56.9 µM (active). Further, the result in assay [2] and in assay [3] was inactive.
As to `CNC(=O)O/N=C/C(C)(C)S(C)(=O)=O`, the result in assay [1], in assay [2] and in assay [3] was inactive.
With `CCCSP(=S)(OCC)Oc1ccc(Cl)cc1Cl` (stereo not drawn), the outcome in assay [1], in assay [2] and in assay [3] was inactive.
Take `O=C(O)COc1cc(Cl)c(Cl)cc1Cl`: the outcome in assay [1], in assay [2] and in assay [3] was inactive.
Regarding `O=C1C[C@@H]2OCC=C3CN4CC[C@]56c7ccccc7N1[C@H]5[C@H]2[C@H]3C[C@H]46`, the result in assay [1], in assay [2] and in assay [3] was inactive.
Take `Clc1cnc(Oc2ccc(Oc3ncc(Cl)cc3Cl)cc2)c(Cl)c1`: the result in assay [1], in assay [2] and in assay [3] was inactive.
Consider `O=C(NC(=O)c1c(F)cccc1F)Nc1ccc(Cl)cc1`, for which the result in assay [1], in assay [2] and in assay [3] was inactive.
Turning to `O=[N+]([O-])c1cccc2ccccc12`, the outcome in assay [1], in assay [2] and in assay [3] was inactive.
`Cc1cc(Cl)ccc1OCCCC(=O)O`: the outcome in assay [1], in assay [2] and in assay [3] was inactive.
As to `Nc1ccc(N)cc1`, the result in assay [1], in assay [2] and in assay [3] was inactive.
With `CCOCn1c(-c2ccc(Cl)cc2)c(C#N)c(Br)c1C(F)(F)F`, the result in assay [1], in assay [2] and in assay [3] was inactive.
For `Cc1cc(Cl)ccc1N`, the outcome in assay [1], in assay [2] and in assay [3] was inactive.
Regarding `CC(C)=CC1C(C(=O)OCc2cccc(Oc3ccccc3)c2)C1(C)C` (stereo not drawn), the outcome in assay [1], in assay [2] and in assay [3] was inactive.
For the compound `COc1ccccc1N`, the outcome in assay [1], in assay [2] and in assay [3] was inactive.
As for `OCCN(CCO)CCO`, the outcome in assay [1], in assay [2] and in assay [3] was inactive.
Consider `O=[N+]([O-])c1ccccc1O`, for which the outcome in assay [1], in assay [2] and in assay [3] was inactive.
In the case of `CCC[CH2][Sn]([Cl])([Cl])[CH2]CCC`, the result in assay [1], in assay [2] and in assay [3] was inactive.
Turning to `CCOC(=O)OC1=C(c2cc(C)ccc2C)C(=O)NC12CCC(OC)CC2` (stereo not drawn), the outcome in assay [1], in assay [2] and in assay [3] was inactive.
Regarding `OC[C@@H](O)[C@H]1O[C@@H]2O[C@H](C(Cl)(Cl)Cl)O[C@@H]2[C@H]1O`, the outcome in assay [1], in assay [2] and in assay [3] was inactive.
As for `CC(O)(CS(=O)(=O)c1ccc(F)cc1)C(=O)Nc1ccc(C#N)c(C(F)(F)F)c1` (stereo not drawn), the result in assay [1], in assay [2] and in assay [3] was inactive.
For `Cc1cccc(C)c1NC(=O)CN1CCCC1=O`, the result in assay [1], in assay [2] and in assay [3] was inactive.
In the case of `CC(C=O)Cc1ccc2c(c1)OCO2` (stereo not drawn), the outcome in assay [1], in assay [2] and in assay [3] was inactive.
Take `Brc1c(Br)c(Br)c(Oc2c(Br)c(Br)c(Br)c(Br)c2Br)c(Br)c1Br`: the result in assay [1], in assay [2] and in assay [3] was inactive.
With `CCOc1cc(C=O)ccc1O`, the outcome in assay [1], in assay [2] and in assay [3] was inactive.

Source of the values: PubChem BioAssay (EPA / NIEHS).
